From PubChem BioAssay (Tox21)
Records with an inconclusive call do not appear. Unmarked numbers belong to inactive results. Activity calls are given as the source filed them. Calls come from the whole dose curve; as a rule, active = well fitted cell-killing curve with a large enough effect in the repeat runs; inconclusive = weak or mixed curves, or effect the other way; inactive = no such curve, though single readings can be large or run the other way.

Assay: qHTS assay to identify small molecule antagonists of the glucocorticoid receptor (GR) signaling pathway - cell viability counter screen (AID 720693); note: nearly all actives have a fitted effect of over 55% in size
Details: GR-bla HeLa viability, CellTiter-Glo luminescence, 18 h, with 5 nM dexamethasone present; series mostly up to 58.5 µM; viability change, negative = cytotoxic: at the top concentration
Description: National Center for Advancing Translational Sciences [NCATS]
NIH Chemical Genomics Center [NCGC]
U.S. Environmental Protection Agency [EPA]
National Institutes of Environmental Health Sciences [NIEHS]
National Toxicology Program [NTP]
U.S. Food and Drug Administration [FDA]
The Glucocorticoid receptor (GR) is one of the members of the nuclear receptor family of ligand-dependent transcription factors. GR plays a critical role in carbohydrate, protein and lipid metabolisms and programmed cell death. CellSensor GR-bla HeLa cell line (Invitrogen) contains a beta-lactamase reporter gene under the control of the glucocorticoid response element stably integrated into HeLa cells, a cervical cancer cell line that expresses glucocorticoid receptor. The activation of the reporter gene under culture conditions can be detected by fluorescence intensity. This cell line has been used to screen the Tox21 10K compound library and to identify the compounds that inhibit the GR signaling. The cytotoxicity of the Tox21 compound library against the GR-bla HeLa cell line was tested in parallel by measuring the cell viability using CellTiter-Glo assay in the same wells.
Tox21 Assay Protocol Summary:
The GR-bla HeLa cells were dispensed at 1500 cells/5 ul/well in 1536-well black wall/clear bottom plates using a Multidrop Combi (ThermoFisher Scientific, Waltham, MA) dispenser. After the assay plates were incubated at a 37 C/5% CO2 incubator for 4 hours, 23 nL of compounds dissolved in DMSO, positive controls or DMSO only was transferred to the assay plate by a pintool station (Kalypsys, San Diego, CA), followed by addition of 1 uL of dexamethasone (5 nM, final concentration in the well). The plates were incubated at 37 C for 18 hours. After 1 uL of LiveBLAzerTM B/G FRET substrate was added using a Flying Reagent Dispenser (Aurora Discovery, San Diego, CA), the plates were incubated at room temperature (RT) for 2 hours, and fluorescence intensity was measured by an Envision plate reader (PerkinElmer, Shelton, CT). After measurement of bla assay, 3 ul CellTiter-Glo (Promega, Madison, WI) was added to measure the cytotoxicity and the plates were then incubated at RT for 30 min. The luminescence was measured using a ViewLux (Perkin Elmer) plate reader.
% is set by controls: 0 for no effect and ±100 for the full control effect.

Row | Structure (SMILES) | viability change, negative = cytotoxic | outcome
1 | CC(C)(C)OC(=O)c1cccc(N)c1 | -6.93% [at 78.9 µM] | –
2 | N[C@@H](CCC(=O)O)C(=O)O | – | inactive
3 | CCOC(=O)COC(=O)c1ccccc1C(=O)OCC | 10.9% | –
4 | CCOc1ccccc1OCC | -0.401% | –
5 | Nc1ccn([C@@H]2O[C@H](CO)[C@@H](O)[C@@H]2O)c(=O)n1 | -1.09% | –
6 | Cc1ccccc1N=C(N)N=C(N)N | 10.8% | –
7 | NC(N)=NCCN1CCCCCCC1 | -0.807% [at 27 µM] | –
8 | O=C(c1ccccc1O)c1ccccc1O | -1.19% | –
9 | CCCCCCCCCCOc1cc2c(=O)c(C(=O)OCC)c[nH]c2cc1OCC | 0.15% | –
10 | CO[C@@]1(NC(=O)C(C(=O)O)c2ccc(O)cc2)C(=O)N2C(C(=O)O)=C(CSc3nnnn3C)CO[C@@H]21 (stereo not given in full) | 4.01% [at 27 µM] | –
11 | O=C(O)c1cc(C(=O)O)cc(C(=O)O)c1 | 11.4% [at 78.9 µM] | –
12 | CC(C)(C)C(=O)c1ccccc1 | 5.44% | –
13 | O=[N+]([O-])c1ccc(/C=N\O)o1 | 3.62% | –
14 | CC(COc1ccccc1)NN (stereo not given) | -5.11% | –
15 | CC(=O)c1ccc2ccccc2c1 | 4.99% | –
16 | CC(C)(N)C#N | 9.96% [at 78.9 µM] | –
17 | O=Cc1cccc(Br)c1 | -0.0177% [at 78.9 µM] | –
18 | O=C(O)CC(C(=O)O)S(=O)(=O)O (stereo not given) | 0.108% | –
19 | Cc1ccc(C(=O)c2ccccc2)cc1 | 5.36% | –
20 | O=CN(CCO)CCO | 5.81% | –

Row | Structure (SMILES) | viability change, negative = cytotoxic | outcome
21 | c1ccc2sc(SN3CCOCC3)nc2c1 | 3.97% | –
22 | CN(C)C(=O)Oc1ccc[n+](C)c1 | 4.66% | –
23 | CC(C)(C#N)Nc1nc(Cl)nc(NC2CC2)n1 | 19.3% | –
24 | NCCCC(N)(C(=O)O)C(F)F (stereo not given) | 0.193% | –
25 | OCCCCCO | -0.0387% [at 78.9 µM] | –
26 | C[N+]1(C)CCCC(OC(=O)C(O)(c2ccccc2)c2ccccc2)C1 (stereo not given) | -3.43% [at 27 µM] | –
27 | Clc1cc(Cl)cc(Cl)c1 | -14% | –
28 | Nc1ccncc1N | -2.23% | –
29 | CCN(Cc1ccccc1)c1ccccc1 | -1.56% | –
30 | COCCOC[C@H](CC1(C(=O)NC2CCC(C(=O)O)CC2)CCCC1)C(=O)Oc1ccc2c(c1)CCC2 (stereo not given in full) | 3.94% | –
31 | CO[Si](C)(OC)c1ccccc1 | -0.977% | –
32 | CC(=O)N1C[C@H](O)C[C@H]1C(=O)O | 1.72% | –
33 | CCC1C(=O)OCC1Cc1cncn1C (stereo not given) | 15.9% | –
34 | CO/N=C(\C(=O)N[C@@H]1C(=O)N2C(C(=O)O)=C(CSc3nc(=O)c(O)nn3C)CS[C@H]12)c1csc(N)n1 | -1.99% | –
35 | CCNS(=O)(=O)c1ccc(C)cc1 | 15.3% [at 78.9 µM] | –
36 | CCCCCCC1CCC(=O)O1 (stereo not given) | -0.975% [at 78.9 µM] | –
37 | C=COC(=O)C(C)(CC)CCC(C)C (stereo not given) | -0.155% | –
38 | CC(CC=O)CC(C)(C)C (stereo not given) | 0.805% | –
39 | O=S(=O)(O)c1cccc2c(S(=O)(=O)O)cccc12 | 4.99% | –
40 | O=C(O)Cc1csc(-c2ccc(Cl)cc2)n1 | 25.1% | –
